The values below come from PubChem BioAssay (Tox21).

Inconclusive results are not listed. Unmarked numbers belong to inactive results. Calls follow the shape of the dose curve; as a rule, active = well fitted inhibition curve with a large enough effect in the repeat runs; inconclusive = weak or mixed curves, or effect the other way; inactive = no such curve, though single readings can be large or run the other way.
% is scaled to controls: 0 for no effect and ±100 for the full control effect.

This assay is described as follows: qHTS assay to identify small molecule antagonists of the retinoic acid receptor (RAR) signaling pathway (AID 1159552; also: nearly all actives have a fitted effect of over 50% in size). As to conditions: C3RL4 RARE luciferase reporter, retinol-stimulated, 6 h; series mostly up to 92.4 µM; activity, negative = inhibition: at the top concentration. The source says: National Center for Advancing Translational Sciences [NCATS]
NIH Chemical Genomics Center [NCGC]
U.S. Environmental Protection Agency [EPA]
National Institutes of Environmental Health Sciences [NIEHS]
National Toxicology Program [NTP]
U.S. Food and Drug Administration [FDA]
All-trans Retinoic acid (atRA) is the potent natural metabolite of retinol and plays an important role in normal embryonic development and maintenance of cellular phenotype in adult animals. atRA is the activating ligand for the retinoic acid receptors (RARs) which form heterodimers with retinoid X receptors (RXRs) on the retinoic acid response element (RARE). Through activation of the RAR/RXRs nuclear receptors, atRA regulates the transcription of a large number of protein-coding genes and regulatory RNAs. Intracellular levels of atRA are controlled by the retinol signaling pathway (RSP) that regulates the biosynthesis and catabolism of atRA to maintain physiological levels. Chemicals that interfere with the RSP can cause abnormal intracellular levels of atRA and therefore are potential developmental toxicants. To assess compounds for the potential adverse effect on embryonic development through interfering with retinol signaling, a cell-based RARE luciferase reporter gene assay was used. C3RL4 cell line (OARSA/CFSAN/FDA, Laurel, MD) was used to screen Tox21 10K compound library for identifying inhibitors of the RSP.
Tox21 Assay Protocol Summary:
C3RL4 cells were seeded at 1,000/well in 4 uL of assay medium into white solid 1,536-well tissue culture plates (Greiner Bio-One North America Inc. Monroe, NC) using a Multidrop Combi (Thermo Scientific, Waltham, MA) dispenser. After incubation at 37 C and 5% CO2 for an overnight, 23 nL of compounds dissolved in DMSO, positive control or DMSO only were transferred by a Pintool station (Kalypsys, San Diego, CA). One ul of 1 uM (final concentration) of Retinol was added right after the compound addition by using a Flying Reagent Dispenser (FRD) (Aurora Discovery, San Diego, CA). After 6 hr incubation at 37 C and 5% CO2, 5 uL of Amplite Luciferase reagent (AAT Bioquest Inc. Sunnyvale, CA) was added to each assay plate using an FRD. Luminescence was quantified on a ViewLux plate reader (PerkinElmer, Waltham, MA) after 30 min incubation at room temperature.
In general terms: Quantitative high-throughput screening tests each substance at several concentrations.
Turning to `CCCCC(CC)COCCCN` (stereo not given), the “activity, negative = inhibition” value was -0.172%.

Turning to `CC(C)CCCC(C)CCO` (stereo not given), the “activity, negative = inhibition” value is 0.611%. On to `O=C(NN1CCCC1)NS(=O)(=O)c1ccc(Cl)cc1`, for which the “activity, negative = inhibition” value was 8.53% [at 42.5 µM]. On to `CCN(CC)CCc1nc(-c2ccccc2)no1`, for which the “activity, negative = inhibition” value was 40.6% [at 42.5 µM]. Regarding `CCOc1nc2cccc(C(=O)O)c2n1Cc1ccc(-c2ccccc2-c2nn[nH]n2)cc1`, the “activity, negative = inhibition” value is -14.9% [at 42.5 µM]. Regarding `CC(CN)CCCN` (stereo not given), the “activity, negative = inhibition” value is 40.4%. The figure for `CN1CCC(OC(c2ccccc2)c2ccccc2)CC1` is -20.6% [at 42.5 µM]; for `C=CCCCCCC` it is 109%. For `Nc1nc(N)c2nc(CNc3ccc(C(=O)N[C@@H](CCC(=O)O)C(=O)O)cc3)cnc2n1`, the “activity, negative = inhibition” value is -3.92%.

For `COCCO`, the “activity, negative = inhibition” value is 1.41%. Regarding `CC(=O)c1c(C)c([N+](=O)[O-])c(C(C)(C)C)c([N+](=O)[O-])c1C`, the “activity, negative = inhibition” value is -7.47%.

Take `CCCOc1ccc2nc(NC(=O)OC)[nH]c2c1`: the “activity, negative = inhibition” value is 13.4% [at 42.5 µM]. In the case of `CCOc1cc(OCC)c(C(=O)CCC(=O)O)cc1OCC`, the “activity, negative = inhibition” value was 1% [at 42.5 µM]. As to `Cn1c(=O)c2c(ncn2CC(O)CO)n(C)c1=O` (stereo not given), the “activity, negative = inhibition” value is 15.1% [at 42.5 µM]. `C[C@@H](C1=C(CCN(C)C)Cc2ccccc21)c1ccccn1`: the “activity, negative = inhibition” value is -5.69% [at 42.5 µM]. Consider `CC(C)NCC(O)c1cc(O)cc(O)c1` (stereo not given), for which the “activity, negative = inhibition” value is 0.841% [at 42.5 µM]. The figure for `COCCOCCOCCOCCOC` is -8.39%; for `CCCCCC/C=C/C=O` it is -12.6%. For the compound `CCOC(=O)C1=NN(c2ccccc2)C(=O)C1`, the “activity, negative = inhibition” value was 0.212%. As for `O=C(O)COC(=O)Cc1ccccc1Nc1c(Cl)cccc1Cl`, the “activity, negative = inhibition” value is 6.59% [at 42.5 µM]. `Cc1ccc(C(C)c2ccc(C)c(C)c2)cc1C`: the “activity, negative = inhibition” value is -0.23%. In the case of `CC(C(=O)O)c1ccc(C(=O)c2ccccc2)s1` (stereo not given), the “activity, negative = inhibition” value was 142% [at 42.5 µM]. The same measure for `O=C(Cl)c1ccc([N+](=O)[O-])cc1`: -11.1%; for `NCCCOCCOCCOCCCN`: -1.9%; for `O=C1[C@H](CC[C@H](O)c2ccc(F)cc2)[C@@H](c2ccc(O)cc2)N1c1ccc(F)cc1`: -19.1% [at 42.5 µM].

`Cc1ccc(C(=O)C(C)CN2CCCCC2)cc1` (stereo not given): the “activity, negative = inhibition” value was 6.12% [at 42.5 µM]. For the compound `CCC(=O)OC(C)(C)C1CC=C(C)CC1` (stereo not given), the “activity, negative = inhibition” value was 16.3%. Consider `CN(C)CC[C@@H](c1ccc(Br)cc1)c1ccccn1`, for which the “activity, negative = inhibition” value was -16.1% [at 42.5 µM]. Consider `CCCCCCCCC(CO)CCCCCC` (stereo not given), for which the “activity, negative = inhibition” value is 6.58%. On to `CCCCOc1ccc(CC(=O)NO)cc1`, for which the “activity, negative = inhibition” value is 104% [at 42.5 µM].

Turning to `C#CCOC(=O)[C@@H](C)Oc1ccc(Oc2ncc(Cl)cc2F)cc1`, the “activity, negative = inhibition” value is 1.18%. Take `Oc1ccc(O)c2c(O)cccc12`: the “activity, negative = inhibition” value was -14.1%.

As for `O=C(O)Cc1sc(-c2ccccc2)nc1-c1ccc(Cl)cc1`, the “activity, negative = inhibition” value was -2.65% [at 42.5 µM]. The figure for `O=c1c2ccccc2nnn1CCl` is 13%; for `Nc1nc(CC(=O)O)cs1` it is 2.28%; for `CC(=O)Nc1ccc(/C=N/NC(N)=S)cc1` it is 11.4% [at 42.5 µM].

Turning to `Cn1c(N)nc2nc[nH]c2c1=O`, the “activity, negative = inhibition” value was -26.9%. As for `CCN1CCC[C@H]1CNC(=O)c1c(OC)ccc(Br)c1OC`, the “activity, negative = inhibition” value is 0.0245% [at 42.5 µM]. On to `CC/C(=C\C(=N/O)C(N)=O)C(C)[N+](=O)[O-]` (stereo not given), for which the “activity, negative = inhibition” value is 7.76%. For `CC(C)c1ccc2c(C(C)C)cc(C(C)C)c(S(=O)(=O)O)c2c1`, the “activity, negative = inhibition” value is -0.854%.
